# Source: PubChem BioAssay (NCATS)
# Unmarked numbers belong to inactive results. Unless noted, calls follow the shape of the dose curve; as a rule, active = well fitted curve in the direction sought with a large enough effect; inconclusive = small, poorly fitted or top-dose-only effect, or effect the other way, or another doubt; inactive = no such curve, though single readings can be large or run the other way. Results filed as inconclusive are left out.
# Tested on: not listed separately
# Assay: qHTS Validation Assay to Find Inhibitors of Chronic Active B-Cell Receptor Signaling (AID 485345; active = well fitted curve in the direction sought with a large enough effect in the main read-out, with a control signal flat, not every such curve was filed as active;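 also: 0% = untreated basal cells and 100% = 10 µM MG-132 proteasome inhibitor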)
# Details: ABC-DLBCL cells, chronic BCR signaling reporter, CBG luciferase; series mostly up to 46.1 µM; activity change: at the top concentration
# In short: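 Read-out: ratio of filter-corrected green (IkappaBalpha fusion) to red (native) luciferase signal in doxycycline-induced TMD8 cells after 4 h at 37C. Titration spanned 46 uM–3 nM; Data were normalised to basal cells and 10 uM MG-132 wells.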
row,SMILES,activity change [%]
1,CN(C)CCCO[C@@H]1[C@H]2OC(C)(C)O[C@H]2O[C@@H]1[C@H](O)CO,-10.6
2,CC(C)NC[C@@H](O)c1ccc(O)c(O)c1,-1.36
3,CC(N)C(=O)OC(C)(C)Cc1ccc(Cl)cc1 (stereo not given),-2.05
4,O=P(O)(O)C(Cl)(Cl)P(=O)(O)O,-10.9
5,Cc1cc(NC2CCCCC2)nc(-n2nc(C)cc2C)n1,-18.8
6,N=c1ccn2c(n1)O[C@H]1[C@H](O)[C@@H](CO)O[C@H]12,-3.87
7,NCC1OC(O[C@H]2[C@H](O)[C@@H](OC3C(O)C(N)CC(N)C3OC3OC(CO)C(O)C(O)C3N)O[C@@H]2CO)C(N)C(O)C1O (stereo not given in full),1.55
8,CN1C2CC(OC(=O)[C@H](CO)c3ccccc3)CC1C1OC12 (stereo not given in full),-8.39
9,C=CC(C)=C[C@@]1(C)SC(=O)C(C)=C1O,-1.45
10,CC(C)CC(NP(=O)(O)O[C@@H]1O[C@@H](C)[C@H](O)[C@@H](O)[C@H]1O)C(=O)NC(Cc1c[nH]c2ccccc12)C(=O)O (stereo not given in full),0.0037
11,C=C[C@H]1CN2CC[C@@H]1C[C@@H]2[C@@H](O)c1ccnc2ccc(OC)cc12,-8.11
12,CCN(CC)c1ncnc2c1ncn2[C@@H]1O[C@H](COP(=O)(O)OP(=O)(O)C(Br)(Br)P(=O)(O)O)[C@@H](O)[C@H]1O,-3.75

# Target: Beta-2 adrenergic receptor (Homo sapiens) (UniProt P07550)
# Sequence (P07550 whole entry, looked up): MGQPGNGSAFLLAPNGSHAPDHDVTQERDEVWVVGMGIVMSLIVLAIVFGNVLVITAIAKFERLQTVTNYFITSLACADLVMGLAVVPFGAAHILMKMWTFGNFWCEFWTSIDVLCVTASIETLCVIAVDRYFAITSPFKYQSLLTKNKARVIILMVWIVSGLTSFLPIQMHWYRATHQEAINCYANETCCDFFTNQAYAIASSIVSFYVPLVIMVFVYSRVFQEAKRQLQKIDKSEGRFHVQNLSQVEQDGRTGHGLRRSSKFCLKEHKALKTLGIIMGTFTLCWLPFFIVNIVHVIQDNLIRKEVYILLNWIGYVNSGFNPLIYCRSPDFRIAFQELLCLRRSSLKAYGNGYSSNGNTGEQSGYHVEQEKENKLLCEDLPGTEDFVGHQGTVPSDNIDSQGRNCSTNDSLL
# Assay: qHTS validation assay of beta-arrestin-biased ligands of beta2-adrenergic receptor (AID 485366); also: 0% is about no effect
# Details: cell-based beta-arrestin recruitment to ADRB2, qHTS; series mostly up to 46.1 µM; activation: at the top concentration
# In short: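 Luminescence from a tTA-responsive luciferase, induced when recombinant beta-arrestin is recruited to recombinant beta2-AR, served as the agonism signal. Cells were exposed to compound for 18 hr at 37 degrees C; titrations spanned up to 46 microM.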
row,SMILES,activation [%]
1,CN(C)CCCO[C@@H]1[C@H]2OC(C)(C)O[C@H]2O[C@@H]1[C@H](O)CO,0.0089
2,CCCC1(C)C(C#N)(C#N)C1(C#N)C#N,0.199
3,CCCCCCCCc1ccc(-c2ccc(C(=O)O)cc2)cc1,-0.485
4,O=C(CCCCCN1CCN(c2ccccc2-c2ccccc2)CC1)NC1CCCc2ccccc21 (stereo not given),-0.211
5,NS(=O)(=O)C#Cc1ccccc1,-0.717
6,O=C1NC(=O)/C(=C/c2ccc3nccnc3c2)S1,-0.14
7,CCNC(=O)[C@H]1O[C@@H](n2cnc3c(N)nc(NCCc4ccc(CCC(=O)O)cc4)nc32)[C@H](O)[C@@H]1O,6.82
8,Cc1ccc(S(=O)(=O)/C=C/C#N)cc1,0.15
9,COc1ccc2c(c1)CCC1C2CC[C@@]2(C)C1CC[C@@H]2NCCCCCCN1C(=O)CCC1=O (stereo not given in full),0.236
10,Cn1ncc(S(=O)(=O)Cc2ccccc2)c(Br)c1=O,0.0184
11,CC(=O)/C=C1\C(=O)N(C)c2ccccc21,-0.52
12,OC[C@H]1O[C@@H](n2cnc3c(NC4CCCC4)ncnc32)[C@H](O)[C@@H]1O,-0.614
13,O=P(O)(O)C(Cl)(Cl)P(=O)(O)O,-0.857
14,CC[C@@H](C)[C@H]1O[C@]2(CC[C@H]1C)C[C@@H]1C[C@@H](CC=C(C)[C@@H](O[C@H]3C[C@H](OC)[C@@H](O[C@H]4C[C@H](OC)[C@@H](O)[C@H](C)O4)[C@H](C)O3)[C@@H](C)C=CC=C3CO[C@@H]4[C@H](O)C(C)=C[C@@H](C(=O)O1)[C@]34O)O2,-0.0513
15,Cc1cc(NC2CCCCC2)nc(-n2nc(C)cc2C)n1,2.76
16,N=c1ccn2c(n1)O[C@H]1[C@H](O)[C@@H](CO)O[C@H]12,4.03
17,NCC1OC(O[C@H]2[C@H](O)[C@@H](OC3C(O)C(N)CC(N)C3OC3OC(CO)C(O)C(O)C3N)O[C@@H]2CO)C(N)C(O)C1O (stereo not given in full),-0.108
18,Cc1cc2c(cc1Cl)N(C(=O)Nc1ccc(Oc3cccnc3C)nc1)CC2,-1.14
19,CCOC(=O)C1=C(C)NC(C)=C(C(=O)OCC)C1c1c(F)c(F)c(F)c(F)c1F,0.259
20,CCOC(=O)N1CCN(/[N+]([O-])=N/Oc2ccc([N+](=O)[O-])cc2[N+](=O)[O-])CC1,-0.684
21,CC(C)CC(NP(=O)(O)O[C@@H]1O[C@@H](C)[C@H](O)[C@@H](O)[C@H]1O)C(=O)NC(Cc1c[nH]c2ccccc12)C(=O)O (stereo not given in full),-0.578
22,O=[N+]([O-])c1ccc2c(c1)S(=O)(=O)C=C2,0.0584
23,CSc1ccccc1N1CCN(CCCCCC(=O)NC2CCCc3ccccc32)CC1 (stereo not given),0.0261
24,C=C[C@H]1CN2CC[C@@H]1C[C@@H]2[C@@H](O)c1ccnc2ccc(OC)cc12,4.32
25,O=C1/C(=C/c2ccsc2)CC/C1=C\c1cccs1,-0.524
26,CNc1ncnc2c1ncn2[C@@H]1O[C@H](CO)[C@@H](O)[C@H]1O,-0.699
27,N#C/C(=C\c1ccc(-c2cc(Cl)ccc2Cl)o1)C(=O)Nc1cccc2ncccc12,0.178
28,CCN(CC)c1ncnc2c1ncn2[C@@H]1O[C@H](COP(=O)(O)OP(=O)(O)C(Br)(Br)P(=O)(O)O)[C@@H](O)[C@H]1O,-0.184
